Screening data as filed in PubChem BioAssay.
G9a block: inhibitors of human histone lysine methyltransferase G9a; G9a H3K9 monomethylation, AlphaScreen, 2 h; Q96KQ7; Potency, µM (highest dose often 102 µM), inactives show at the highest dose activity, negative = inhibition, usual class: inhibitors; actives 8.8% (n = 350,000); also: % is scaled to controls: 0 for no effect and ±100 for the full control effect; nearly all actives have a fitted effect of over 75% in size
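Methyltransferase reactions run at room temperature for 2 h (20 nM enzyme, 500 nM biotin-H3K9 peptide, 20 uM SAM) after a 15 min compound preincubation; product detected by AlphaScreen beads and anti-H3K9me1 antibody.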
BAZ2B block: inhibitors of human BAZ2B bromodomain; AlphaScreen BAZ2B-H3K14Ac peptide displacement; actives 4.4% (n = 360,000); Potency, µM (series often up to 114 µM), without a hit: at the highest dose activity change, negative = inhibition, hits mostly inhibitors; AID 504333; Q9UIF8; also: % is scaled to controls: 0 for no effect and ±100 for the full control effect; nearly all actives have a fitted effect of over 60% in size
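Multi-concentration screen (max 110 uM) measuring displacement of acetylated histone H3 peptide from BAZ2B by AlphaScreen, using 50 nM protein, 50 nM peptide and 10 ug/mL streptavidin donor plus Ni-chelate acceptor beads.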
Sfp inh: inhibitors of Bacillus subtilis Sfp phosphopantetheinyl transferase. Biochemical Sfp PPTase activity, qHTS. Potency, µM, for inactives: largest response in the series, negative = inhibition, actives largely listed as inhibitors. actives 3.5% (n = 310,000). AID 1490;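 also: the enzyme is Sfp with the accession as filed and its product quenches rhodamine fluorescence; 0% = enzyme reaction without inhibitor and -100% = no enzyme wells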
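Step 1, compound plus 15 nM Sfp-PPTase, 15 min, room temperature. Step 2, add rhodamine-CoA (5 uM) and BHQ-2-YbbR (12.5 uM). Step 3, read 525/598 nm fluorescence at 0 and 30 min.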
JMJD2A Tudor: blocks the human JMJD2A Tudor domain | AlphaScreen JMJD2A-Tudor / H3K4me3 peptide binding | actives 4.4% (n = 390,000) | AID 504339 | Potency, µM (doses to about 114 µM), inactives show at the top dose activity change, negative = inhibition, actives largely listed as inhibitors; also: % is scaled to controls: 0 for no effect and ±100 for the full control effect; nearly all actives have a fitted effect of over 50% in size
L3MBTL1 block: inhibitors of human L3MBTL1; Potency, µM (series often up to 57.1 µM), without a hit: at the top dose activity, negative = inhibition, most hits filed as inhibitors; Q9Y468; actives 0.66% (n = 230,000); AID 485360; AlphaScreen L3MBTL1–H3K9me1 peptide binding; also: % is scaled to controls: 0 for no effect and ±100 for the full control effect; nearly all actives have a fitted effect of over 60% in size
Target sequence (Q9Y468 whole entry, looked up): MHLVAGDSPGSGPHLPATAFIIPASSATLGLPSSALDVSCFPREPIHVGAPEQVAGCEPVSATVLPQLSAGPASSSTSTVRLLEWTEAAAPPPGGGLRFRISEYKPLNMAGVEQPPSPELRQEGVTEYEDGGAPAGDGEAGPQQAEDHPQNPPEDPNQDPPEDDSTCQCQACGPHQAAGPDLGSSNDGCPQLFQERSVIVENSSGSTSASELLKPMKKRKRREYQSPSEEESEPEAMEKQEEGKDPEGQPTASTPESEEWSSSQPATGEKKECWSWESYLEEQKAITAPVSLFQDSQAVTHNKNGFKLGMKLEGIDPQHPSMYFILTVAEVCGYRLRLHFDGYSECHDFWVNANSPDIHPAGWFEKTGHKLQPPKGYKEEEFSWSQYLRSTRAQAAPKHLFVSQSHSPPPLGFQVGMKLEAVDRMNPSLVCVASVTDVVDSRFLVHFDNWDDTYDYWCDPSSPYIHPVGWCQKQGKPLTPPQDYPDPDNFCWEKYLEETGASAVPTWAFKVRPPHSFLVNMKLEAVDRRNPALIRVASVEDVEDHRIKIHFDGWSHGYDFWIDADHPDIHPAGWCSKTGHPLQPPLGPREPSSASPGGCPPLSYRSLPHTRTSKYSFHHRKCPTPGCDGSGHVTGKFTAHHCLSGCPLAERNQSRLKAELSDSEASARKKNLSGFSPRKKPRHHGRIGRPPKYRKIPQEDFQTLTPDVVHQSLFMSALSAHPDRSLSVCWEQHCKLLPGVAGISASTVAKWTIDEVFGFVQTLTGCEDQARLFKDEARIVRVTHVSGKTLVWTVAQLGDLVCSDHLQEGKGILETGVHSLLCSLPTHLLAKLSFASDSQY
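L3MBTL1 (50 nM) pre-complexed 30 min with biotinylated H3(1-15)K9me1 peptide (75 nM), then compounds added for 30 min at room temperature; AlphaScreen streptavidin donor/nickel chelate acceptor beads (10 ug/mL final) read after 30 min dark incubation.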
HP1b binding inh: blocks HP1-beta chromodomain binding to methylated histone tails; actives 0.56% (n = 390,000); AlphaScreen HP1-beta / biotin-H3K9me3 peptide binding; Potency, µM (top dose mostly 114 µM), for inactives: top-dose activity change, negative = inhibition, usual class: inhibitors; P83916; also: nearly all actives have a fitted effect of over 70% in size
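HP1-beta protein (50 nM final) preincubated 30 min at room temperature with biotinylated H3(1-18)K9me3 peptide (50 nM) in PBS pH 7.4, 0.01% Tween-20, then compound added for 30 min. AlphaScreen streptavidin donor/nickel chelate acceptor beads (10 ug/mL final), 30 min dark, luminescence read.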
An asterisk follows results filed as active; ? = inconclusive; / = no result shown; [ ] = dose if it differs, or a comment. A selection: hits, their analogues and other compounds. The true share with any hit is near 12%. Calls follow the shape of the dose curve; as a rule, active = well fitted curve in the direction sought with a large enough effect; inconclusive = small, poorly fitted or top-dose-only effect, or another doubt; inactive = no such curve, though single readings can be large; an effect the other way counts as inactive or inconclusive. Potency is read from the fitted curve at half-maximal effect.

SMILES	G9a block	BAZ2B block	Sfp inh	JMJD2A Tudor	L3MBTL1 block	HP1b binding inh
CCc1ccc(NCc2cc3cc4c(cc3n(CC(=O)Nc3ccc(Cl)cc3)c2=O)OCO4)cc1	?	-3%	/	-14%	/	28%
COc1ccc(NC(=S)N(CCCN2CCOCC2)Cc2cn(C)c3ccccc23)cc1OC	50µM*	?	-16%	-27%	-5%	-3%
Nc1ncnc2c1ncn2[C@@H]1O[C@H](CO)[C@H](O)[C@H]1O	28%[12.7 µM]	/	/	/	/	/
CC1CN(C2=NC(=O)/C(=C3/C(=O)N(Cc4ccc(F)cc4)c4ccccc43)S2)CC(C)O1 (stereo unspecified)	/	?	40µM*	-33%	-17%	?
CCOC(=O)COc1ccc(/C=C2/C(=O)NN(c3ccc(F)cc3)C2=O)cc1OC	-6%[0.501 µM]	-9%	?	?	-9%[2.29 µM]	14%
NC(C(=O)O)C(c1ccccc1)C(F)F (stereo unspecified)	11µM*	-31%	?	50µM*	7%	-1%
CC(C)CC1OC(=O)C2=CCCCC21 (stereo unspecified)	/	/	7%	/	/	/
Fc1ccc(C2CC(c3ccc(F)cc3)n3ncnc3N2)cc1 (stereo unspecified)	-20%	-32%	-2%	-27%	2%	17%
Cc1ccc(C(=O)NNC(=S)NC(=O)COc2ccccc2)cc1	1.3µM*	11%	56µM*	13µM*	/	-24%
CC1CC2(CC(C)(C(=O)CSc3n[nH]c(-c4ccccc4Cl)n3)OC2=O)C(=O)O1 (stereo unspecified)	?	-9%	-7%	?	/	38%
CC1(C)Oc2cc(N)c([N+](=O)[O-])cc2O1	?	-34%	4%	-16%	-25%	-9%
Cc1cccc(OCC(=O)Nc2ccc(N3CCN(C(=O)c4ccco4)CC3)cc2)c1	79µM*	-38%	-4%	-33%	?	0%
COCCNC(=O)C1(CC(C)C)C=CCN1C(C)=O (stereo unspecified)	/	/	10%	/	/	/
C=CCNc1nnc(-c2cccc3ccccc23)o1	/	/	/	11µM*	/	/
Clc1ccc(Cl)c(OCCCCNCc2ccccc2)c1	?	?	-22%	1.3µM*	1%	?
Nn1cc(-c2ccccc2)nc1SCC(=O)Nc1ccc2c(c1)OCO2	71µM*	4%	-11%	?	-24%	-25%
Cc1nn(C)cc1-c1n[nH]c(=S)n1-c1ccc(Cl)cc1	5.6µM*	-9%	?	3.2µM*	8%	-14%
Cc1ccc2c(c1)c1c3n2CCN(C(=O)Cn2c(-c4ccccc4)noc2=O)C3CCC1 (stereo unspecified)	-11%	7%	?	-35%	8%	-4%
O=C(CSc1ccc2c(c1)OCCO2)Nc1ncccc1O	5%[0.501 µM]	?	/	50µM*	-8%	37%
COc1ccccc1NC(=S)NCc1ccc2c(c1)cc(C)n2C	?	25µM*	9%	50µM*	-6%	?
CCOC(=O)c1c(NC(=O)CSc2cn(CCNC(=O)c3ccc(OC)cc3)c3ccccc23)sc2c1CCC2	?	-39%	/	-34%	/	-12%
COc1ccc(CNC(=O)c2c([S-])n(-c3ccc(C)cc3)c3cccc[n+]23)cc1	4µM*	/	-13%	3.2µM*	?	12%
CC1=C(C(=O)Nc2ccccc2)C(c2ccco2)C(C#N)=C(SCC(=O)OC(C)C)N1 (stereo unspecified)	-15%[59 µM]	/	6%	-10%	-2%	32%
Cc1cc(C)nc(SCCC(=O)N2CCOCC2)n1	?	-2%	-10%	-3%	6%	55%
COc1ccc(C)cc1-n1c(SCC(=O)Nc2cc(C)on2)nc2ccccc2c1=O	3%	-26%	10%	-21%	-6%	26%
SMILES	G9a block	BAZ2B block	Sfp inh	JMJD2A Tudor	L3MBTL1 block	HP1b binding inh
O=C(CSc1nnc(-c2cccs2)o1)Nc1cccc(C(F)(F)F)c1	7%[59 µM]	5%	/	-15%	/	34%
O=C(NC1CCCC1)C(c1ccncc1)N(Cc1ccccc1)C(=O)c1ccc(-c2ccccc2)[nH]1 (stereo unspecified)	-12%[59 µM]	45µM*	18µM*	?	-16%	-11%
OCc1cccnc1	32%[59 µM]	/	9%	/	/	/
C=CCn1c(SCC(=O)Nc2ccccc2)nnc1-c1cccc(S(=O)(=O)N2CCOCC2)c1	-11%[59 µM]	-2%	13%	18%	4%	22%
Cc1cccc(NC(=O)C2CCCN(S(=O)(=O)c3ccc4c(c3)CCCC(=O)N4)C2)c1 (stereo unspecified)	-5%[59 µM]	8%[57.1 µM]	/	-3%	/	37%
O=[N+]([O-])c1cccc(S(=O)(=O)N2CCN(c3nc(-c4ccccc4)nc4ccccc34)CC2)c1	/	/	/	-15%	/	2%
O=c1c2cnn(-c3ccc(Cl)cc3)c2ncn1Cc1cccc(C(F)(F)F)c1	-14%[59 µM]	3%	/	-5%	/	20%
CCC1=NN(S(=O)(=O)c2ccc(C)cc2)C(O)(C(F)(F)F)C1 (stereo unspecified)	40µM*	-11%	16%	5%	21%	51%
O=C(CCCn1c(=S)[nH]c2ccsc2c1=O)NC1CCCCC1	/	-4%	-15%	-13%	/	42%
O=C(NNS(=O)(=O)c1ccccc1[N+](=O)[O-])c1cccc(Cl)c1	?	-8%	-3%	28µM*	9%	23%
Cc1ccn2c(=O)cc(COc3ccc(NC(=O)c4ccccc4F)cc3)nc2c1	12%[59 µM]	6%	/	-11%	/	21%[57 µM]
Cc1ccc(NC(CC(=O)c2ccccc2)C(=O)O)cc1Cl (stereo unspecified)	/	-8%	?	-22%[11.4 µM]	12%	14%
COC(=O)c1ccc(C)c(NC(=O)CCc2cc(OC)c(OC)c(OC)c2)c1	45µM*	-2%	3%	8%	-5%	19%
O=C(COC(=O)c1ccccc1O)Nc1ncc(Cl)cc1Cl	35µM*	50µM*	6%	?	?	-11%
Cc1sc2nc(CN3CCOCC3)[nH]c(=S)c2c1C	40µM*	-34%	8.9µM*	-27%	-7%	8%
Cc1ccc(CC(=O)NCC(O)c2ccccc2)cc1 (stereo unspecified)	21%	5%	12%	-6%	/	14%
N#Cc1c(Nc2cccc(F)c2)sc(C(=O)c2ccc(Cl)cc2)c1N	11µM*	?	/	-15%	/	5%
O=C(c1ccco1)N1CCN(Cc2c(F)cccc2Cl)CC1	7%	-15%	22%	-23%	/	13%
O=C(/C=C/c1ccccc1)Oc1cccc(C(=S)N2CCOCC2)c1	40µM*	0%	-7%	-13%	/	-12%
CCN(CC)C(=O)CSc1nnc(-c2cnccn2)n1-c1ccccc1	4%	1%	13%	6%	-2%	36%
COc1cc(C(=O)Oc2ccc3c(OC)c4ccoc4nc3c2OC)cc(OC)c1OC	/	/	-16%	/	/	/
COc1ccc(C2=[N+](C)CCn3cccc32)c(OC)c1	7.1µM*	-34%	18%	18µM*	3%	?
